Test results published in PubChem BioAssay AID651661 (Broad Institute, 2012).
Values joined by “and” are separate entries in the source; they are usually repeats but may differ in a detail not shown here. Equal values may be shown once. Hit rate of the full screen: of about 350,000 compounds, about 2,300 (0.66%) were called active.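 How the source made its calls: active means mean inhibition of at least 50% after viability correction, with every replicate also passing that limit; inconclusive means mean reaches 50% but only one of two replicates passes; inactive means the rest.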 Shown is part of a subset that was picked to be rich in actives. More than one record can exist for a structure, and the calls need not agree.

Assay: EWS/Fli-driven NR0B1 reporter inhibitors, primary screen, A673 cells, NR0B1 luciferase, luminescence, MLPCN library (AID 651661);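 further: firefly luciferase signal divided by Alamar Blue viability fluorescence both relative to DMSO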
Conditions: viability-normalised, at 12.6 µM, stronger effect = higher value

Row | SMILES | inhibition
1 | C[C@H]1CN([C@@H](C)CO)S(=O)(=O)c2ccc(C#Cc3ccncc3)cc2O[C@@H]1CN(C)C(=O)Nc1ccc2c(c1)OCO2 | 55.5% (active)
2 | C[C@@H]1CCCCO[C@@H](CN(C)C(=O)NC2CCCCC2)[C@@H](C)CN([C@H](C)CO)C(=O)c2cc(NC(=O)CCCCCC(=O)Nc3ccccc3N)ccc2O1 | -0.378% (inactive)
3 | C[C@@H]1CN([C@H](C)CO)C(=O)Cc2cc(NC(=O)CCCCCC(=O)Nc3ccccc3N)ccc2O[C@H]1CN(C)S(=O)(=O)c1ccc(F)cc1 | -11% (inactive)
4 | COc1ccc(S(=O)(=O)Nc2ccc3c(c2)C(=O)N([C@H](C)CO)C[C@@H](C)[C@H](CN(C)C(=O)Nc2ccc4c(c2)OCO4)O3)cc1 | 0.75% (inactive)
5 | COCC#Cc1ccc([C@H]2[C@H](CO)N3C(=O)CN(C(=O)Nc4ccccc4F)C[C@@H]23)cc1 | 2.04% (inactive)
6 | O=C(c1ccc(F)cc1)N1CC(=O)N2[C@H](C1)[C@@H](c1ccc(C#CC3CC3)cc1)[C@@H]2CO | -6.65% (inactive)
7 | NC(=O)c1ccc(NC(=O)COC(=O)c2c3c(nc4ccccc24)/C(=C\c2ccc4c(c2)OCO4)CCC3)cc1 | -2.89% (inactive)
8 | C[C@H](CO)N1C[C@H](C)[C@H](CN(C)Cc2ccc(C(F)(F)F)cc2)Oc2ccc(NC(=O)CCCCCC(=O)Nc3ccccc3N)cc2CC1=O | 52.3% (active)
9 | Cc1onc(-c2ccccc2)c1C(=O)N=C(N)c1ccc(Cl)cc1 | -16.4% (inactive)
10 | CC(NC(=S)Nc1ccc(OC(F)F)cc1)c1ccc(F)cc1 (stereo not drawn) | 0.035% (inactive)
11 | COc1ccc2c3c(n(C)c2c1)[C@@H](CO)N(CC1CC1)CC31CCN(C(=O)c2ccc3c(c2)OCO3)CC1 | 17.4% (inactive)
12 | C[C@H]1CN([C@@H](C)CO)C(=O)c2c(c3ccccc3n2C)-c2ccccc2CO[C@H]1CN(C)C(=O)Nc1ccc(F)cc1 | -3.34% (inactive)
13 | C=CCOc1ccc(/C=C2\SC(=S)N(CCC(=O)O)C2=O)cc1 | 78.5% (active)
14 | COCC(=O)N1CC(=O)N2[C@H](CO)[C@@H](c3ccc(C#CC4CCCC4)cc3)[C@H]2C1 | -0.851% (inactive)
15 | Cc1cc(=O)c2ccc(NC(=O)c3ccccc3)cc2[nH]1 | 9.56% (inactive)
16 | CCOc1ccc(OCc2ccc(C(=O)N(C)c3ccccc3)o2)cc1 | -36.4% (inactive)
17 | COc1cccc(S(=O)(=O)N2C[C@@H]3N[C@H](C2)C3c2ccc(-c3cccc(C(=O)N(C)C)c3)cc2)c1 (stereo partly drawn) | 10.3% (inactive) and 3.54% (inactive)
18 | COc1ccc2c3c(n(C)c2c1)[C@H](CO)N(Cc1ccc(F)cc1)CC31CN(CC2CCOCC2)C1 | -3.68% (inactive)
19 | Cc1ccc(-c2nc3ccc(Cl)cn3c2Cc2ccccc2)cc1 | -80.4% (inactive)
20 | O=C(C[C@H]1C[C@@H]2c3cc(NC(=O)C4CCOCC4)ccc3O[C@@H]2[C@H](CO)O1)NCC1CC1 | 2.22% (inactive)
21 | CN(C)CCCNC(=O)C[C@H]1CC[C@H]2[C@@H](COC[C@H](O)CN2CC2CCCCC2)O1 | -0.386% (inactive)
22 | COC(=O)C[C@H]1C=C[C@H](NC(=O)Nc2ccc(C(F)(F)F)cc2)[C@@H](CO)O1 | -13.7% (inactive)
23 | COc1ccc2c3c([nH]c2c1)[C@@H](CO)N(C(=O)CN1CCOCC1)CC31CCN(C)CC1 | -7.25% (inactive)
24 | O=C(Nc1ccncc1)c1cc(-c2ccccn2)nc2ccc(Br)cc12 | 17% (inactive)
25 | CCOC(=O)CN/C=C(\C#N)c1ccc(F)cc1 | -7.7% (inactive)

Row | SMILES | inhibition
26 | N#C[C@@H]1[C@@H](c2ccc(C#Cc3cccc(F)c3)cc2)[C@H](CO)N1C(=O)C1CCOCC1 | -36% (inactive)
27 | O=C(C1CCC1)N1CC[C@@H]2[C@H]1c1cc(C#Cc3ccc(F)cc3)ccc1N[C@@H]2CO | 11% (inactive)
28 | C[C@@H]1CN([C@H](C)CO)C(=O)c2cc(C#Cc3cccc(F)c3)cnc2O[C@H]1CN(C)Cc1ccccn1 | 6.4% (inactive)
29 | O=c1oc2ccccc2cc1-c1cn(-c2ccccc2)c(=S)[nH]1 | 67.6% (active)
30 | Cc1ccc(C(=O)Nc2nc3ccc(Cl)cc3s2)o1 | -92.8% (inactive)
31 | Oc1c(Cl)cc(Cl)c(Cl)c1Cc1c(O)c(Cl)cc(Cl)c1Cl | 50.1% (active)
32 | CCC(=O)Nc1ccc2c(c1)C(=O)N(C)[C@H]1CC[C@H](CC(=O)NC3Cc4ccccc4C3)O[C@H]1CO2 | 4.71% (inactive)
33 | COc1ccc2c3c(n(C)c2c1)[C@@H](CO)N(C(=O)c1ccccn1)CC31CN(C)C1 | 2.95% (inactive)
34 | CCCc1cc(=O)[nH]c(SCC(=O)c2c(N)n(CC(C)C)c(=O)n(C)c2=O)n1 | 61.7% (active)
35 | C[C@@H]1CN([C@@H](C)CO)C(=O)Cc2cc(NC(=O)Nc3ccc4c(c3)OCO4)ccc2O[C@@H]1CN(C)CC1CCCCC1 | -9.05% (inactive)
36 | Cc1ccc(C)c(S(=O)(=O)N2CCN(C(=O)Nc3ccccc3)CC2)c1 | 1.58% (inactive)
37 | C[C@H]1CN([C@@H](C)CO)C(=O)c2cc(C3=CCCC3)cnc2O[C@@H]1CN(C)Cc1cccnc1 | -9.75% (inactive)
38 | COC(=O)c1ccc(NCc2cc(O)ccc2O)cc1 | 61.8% (active)
39 | C[C@@H]1CN([C@H](C)CO)C(=O)c2cccc(NC(=O)Nc3ccccc3)c2O[C@@H]1CN(C)C(=O)NC1CCCCC1 | 4.76% (inactive)
40 | C[C@@H]1CN([C@H](C)CO)C(=O)Cc2cc(NC(=O)C3CCCCC3)ccc2O[C@H]1CN(C)S(=O)(=O)c1ccc(Cl)cc1 | 4.11% (inactive)
41 | COc1ccccc1-n1c(CNC(=O)c2ccccc2)nnc1SCC(=O)Nc1nnc(C)s1 | 4.12% (inactive)
42 | COc1cc(OC)c(C(=O)NCc2ccc3c(c2)OCO3)cc1OC | 9.01% (inactive)
43 | Cc1ccc2nc(-c3ccncc3)cc(C(=O)Nc3ccc(OC(F)F)cc3)c2c1 | 54% (active)
44 | CC(=O)Nc1ccc(S(=O)(=O)Nc2ccc(N3CCCCC3)cc2)cc1 | 63.2% (active)
45 | C[C@@H]1CN([C@@H](C)CO)C(=O)Cc2cc(NC(=O)C3CCCCC3)ccc2O[C@@H]1CN(C)Cc1ccc(C(=O)Nc2ccccc2N)cc1 | 12.7% (inactive)
46 | O=C(c1cnccn1)N1CC(=O)N2[C@H](C1)[C@@H](c1ccc(C#CC3CCCCC3)cc1)[C@@H]2CO | -6.01% (inactive)
47 | CCN(CC)CCCNC(=O)c1cc2c(=O)[nH]c3ccc(C)cc3c2s1 | 7.57% (inactive)
48 | S=C(NCc1ccc2c(c1)OCO2)NCc1ccco1 | -23.2% (inactive)
49 | COc1cccc(S(=O)(=O)N[C@H]2CC[C@H](CCN)O[C@H]2CO)c1 | -10.4% (inactive)
50 | C[C@H](CO)N1C[C@H](C)[C@@H](CN(C)C(=O)NC2CCCCC2)Oc2c(NC(=O)Nc3ccc(F)cc3)cccc2C1=O | 4.64% (inactive)

Row | SMILES | inhibition
51 | CCC(=O)N1C[C@H](C)[C@@H](OC)CN(C)C(=O)c2cc(NC(=O)c3cnccn3)ccc2OC[C@@H]1C | 2.51% (inactive)
52 | COc1ccccc1S(=O)(=O)N1C[C@@H]2N[C@H](C1)C2c1ccc(-c2cccc(C)c2)cc1 (stereo partly drawn) | 61.1% (active) and 2.71% (inactive)
53 | Cc1noc(C)c1NC(=O)Nc1ccc2c(c1)CC(=O)N([C@@H](C)CO)C[C@@H](C)[C@@H](CN(C)Cc1ccc(Cl)c(Cl)c1)O2 | 64.4% (active)
54 | O=C(Nc1ccc(N2CCCCC2)cc1)c1cc(S(=O)(=O)N2CCOCC2)ccc1F | 0.758% (inactive)
55 | C[C@H](CO)N1C[C@H](C)[C@H](CN(C)C(=O)NC2CCCCC2)Oc2ccc(NC(=O)CCCN(C)C)cc2CC1=O | -7.51% (inactive)
56 | CN(C)C(=O)[C@@H]1[C@@H](CO)[C@@H]2Cn3c(ccc(-c4ccncc4)c3=O)[C@H]1N2C(=O)NC1CCCC1 | -5.42% (inactive)
57 | Cc1cccc(CNS(=O)(=O)c2ccc(-c3cnc(C4CC4)o3)cc2)c1 | -1.32% (inactive)
58 | Cc1cc(C)nc(S/C=C/C(=O)c2ccccc2)n1 | 50.2% (active)
59 | CNC[C@H]1Oc2cc(C#CC3CCCC3)ccc2S(=O)(=O)N([C@H](C)CO)C[C@@H]1C | 3.9% (inactive)
60 | COc1ccc(/C=C/c2noc(-c3ccccc3OC(C)=O)n2)cc1 | 6.55% (inactive)
61 | C(=N\Nc1ccc2ccccc2n1)/c1ccc2c(c1)OCO2 | 59.1% (active)
62 | COc1cccc(CNC(=O)c2nnn(CC(=O)Nc3cc(Cl)ccc3C)c2N)c1 | 2.98% (inactive)
63 | CC(=O)Nc1cccc(-c2ccnc3c2CC(C)(C(=O)NCc2ccco2)O3)c1 (stereo not drawn) | 47.3% (inactive)
64 | COc1ccc(-c2csc3ncnc(N4CCN(S(=O)(=O)c5ccccc5C#N)CC4)c23)cc1 | 22.1% (inactive)
65 | Cc1ccccc1S(=O)(=O)N1[C@@H]2CNC[C@H]1C2c1ccc(-c2cccnc2)cc1 (stereo partly drawn) | -4.81% (inactive)
66 | COc1ccc(-c2nc(-c3ccccc3)no2)c(OC)c1 | 77.6% (active)
67 | N#Cc1cccc(-c2ccc(C3[C@H]4CNC[C@@H]3N4S(=O)(=O)c3ccc(-c4ccccc4)cc3)cc2)c1 (stereo partly drawn) | 3.68% (inactive) and -7.87% (inactive)
68 | CCCNC(=O)N1C[C@@H](C)[C@@H](OC)CN(C)C(=O)c2ccc(NC(=O)C3CCC3)cc2OC[C@@H]1C | -1.5% (inactive)
69 | C[C@@H]1CN([C@@H](C)CO)C(=O)CCCn2cc(nn2)CO[C@@H]1CN(C)Cc1cccc(O)c1 | 8.82% (inactive)
70 | C[C@@H]1CN([C@H](C)CO)C(=O)c2cc(NC(=O)Nc3ccc4c(c3)OCO4)ccc2O[C@@H](C)CCCCO[C@@H]1CN(C)Cc1ccc2c(c1)OCO2 | 11.6% (inactive)
71 | O=C(C[C@@H]1C[C@H]2c3cc(NC(=O)C4CCOCC4)ccc3O[C@H]2[C@@H](CO)O1)NCCN1CCCCC1 | -1.07% (inactive)
72 | COc1ccc(Nc2ncnc3ccc(Br)cc23)c(OC)c1 | 72.3% (active)
73 | COc1ccc(CNS(=O)(=O)c2ccc(-c3cnc(C4CC4)o3)cc2)cc1 | 4.87% (inactive)
